Data: PubChem BioAssay (EPA / NIEHS)
The source made the active and inactive calls. How the source made its calls: active means hit-call score of the fitted dose curve at least 0.9, where 1 is the maximum; inactive means score below 0.9.

Assays:
[1] = read-out: Human Leukocyte Antigen - DR isotype (HLADR), HLA-DRA (gene 3122); experiment: BSK_BE3C_HLADR: BioMAP Diversity Plus: BE3C Assay for Human Leukocyte Antigen - DR isotype (HLADR) Biomarker Activity (AID 2283032); conditions: primary human bronchial epithelial cells; actives raise or lower the signal
Method in brief: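 Chemicals are dosed onto BE3C bronchial epithelial cultures of human origin and left 24 h. HLA-DR is then measured by ELISA, and the endpoint is fitted in both directions using DMSO as the activity baseline.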

[2] = read-out: Vascular cell adhesion molecule 1 (VCAM1), VCAM1 (gene 7412); experiment: BSK_4H_VCAM1: BioMAP Diversity Plus: 4H Assay for Vascular cell adhesion molecule 1 (VCAM1) Biomarker Activity (AID 2283033); conditions: primary human endothelial cells (HUVEC); actives raise or lower the signal
Method in brief: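 Chemicals are added to primary human umbilical vein endothelial cells. After 24 h, VCAM-1 levels are measured by ELISA. Values come from bidirectional fitting referenced to DMSO.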

[3] = read-out: Monokine induced gamma interferon (MIG), CXCL9 (gene 4283); experiment: BSK_BE3C_MIG: BioMAP Diversity Plus: BE3C Assay for Monokine induced gamma interferon (MIG) Biomarker Activity (AID 2283035); conditions: primary human bronchial epithelial cells; actives raise or lower the signal
Method in brief: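 hu bronchial epithelial 1° cells, 24 h cpd; MIG by ELISA; bidirectional fit, DMSO = baseline.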

[4] = read-out: Transforming growth factor beta 1 (TGFb1), TGFB1 (gene 7040); experiment: BSK_BE3C_TGFb1: BioMAP Diversity Plus: BE3C Assay for Transforming growth factor beta 1 (TGFb1) Biomarker Activity (AID 2283036); conditions: primary human bronchial epithelial cells; actives raise or lower the signal
Method in brief: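 Bronchial epithelial primary cells are treated with test chemical, then TGF-b1 is quantified by ELISA after 24 hours. Values derive from bidirectional fitting against DMSO, with cytotoxicity checked by SRB staining in parallel cultures.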

[5] = read-out: Plasminogen activator inhibitor-1 (PAI1), SERPINE1 (gene 5054); experiment: BSK_BE3C_PAI1: BioMAP Diversity Plus: BE3C Assay for Plasminogen activator inhibitor-1 (PAI1) Biomarker Activity (AID 2283037); conditions: primary human bronchial epithelial cells; actives raise or lower the signal
Method in brief: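 Values derive from bidirectional fitting against DMSO baseline of PAI-1 levels, measured by ELISA in human bronchial epithelial cells 24 h after compound addition.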

[6] = read-out: urokinase plasminogen activator (uPA), PLAU (gene 5328); experiment: BSK_BE3C_uPA: BioMAP Diversity Plus: BE3C Assay for urokinase plasminogen activator (uPA) Biomarker Activity (AID 2283038); conditions: primary human bronchial epithelial cells; actives raise or lower the signal
Method in brief: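 Measured by ELISA: uPA from human primary bronchial epithelial cells 24 h after chemical treatment. Values derive from bidirectional curve fitting with DMSO serving as negative control. Total protein by SRB staining in parallel wells flagged overt cytotoxicity.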

[7] = read-out: Urokinase-type plasminogen activator receptor (uPAR), PLAUR (gene 5329); experiment: BSK_BE3C_uPAR: BioMAP Diversity Plus: BE3C Assay for Urokinase-type plasminogen activator receptor (uPAR) Biomarker Activity (AID 2283039); conditions: primary human bronchial epithelial cells; actives raise or lower the signal
Method in brief: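 Steps: dose human primary bronchial epithelial cells, incubate 24 h, measure uPAR by ELISA, then fit gain- or loss-of-signal response bidirectionally relative to DMSO.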

[8] = read-out: Interleukin-6 (IL6), IL6 (gene 3569); experiment: BSK_CASM3C_IL6: BioMAP Diversity Plus: CASM3C Assay for Interleukin-6 (IL6) Biomarker Activity for (AID 2283040); conditions: primary human coronary artery smooth muscle cells; actives raise or lower the signal
[9] = read-out: Tissue plasminogen activator (tPA), PLAT (gene 5327); experiment: BSK_BE3C_tPA: BioMAP Diversity Plus: BE3C Assay for Tissue plasminogen activator (tPA) Biomarker Activity (AID 2283041); conditions: primary human bronchial epithelial cells; actives raise or lower the signal
Method in brief: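 Gain- or loss-of-signal in tPA, measured by ELISA, derived by bidirectional fitting against DMSO. Cells: human primary bronchial epithelial; read at 24 h after chemical dosing.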

[10] = read-out: Interleukin-8 (IL8), CXCL8 (gene 3576); experiment: BSK_CASM3C_IL8: BioMAP Diversity Plus: CASM3C Assay for Interleukin-8 (IL8) Biomarker Activity (AID 2283042); conditions: primary human coronary artery smooth muscle cells; actives raise or lower the signal;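 further: IL-8 protein level quantified by ELISA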
[11] = read-out: Human Leukocyte Antigen - DR isotype (HLADR), HLA-DRA (gene 3122); experiment: BSK_CASM3C_HLADR: BioMAP Diversity Plus: CASM3C Assay for Human Leukocyte Antigen - DR isotype (HLADR) Biomarker Activity (AID 2283043); conditions: primary human coronary artery smooth muscle cells; actives raise or lower the signal;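 further: cell-surface HLA-DR protein level quantified by ELISA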
[12] = read-out: Macrophage colony-stimulating factor (MCSF), CSF1 (gene 1435); experiment: BSK_CASM3C_MCSF: BioMAP Diversity Plus: CASM3C Assay for Macrophage colony-stimulating factor (MCSF) Biomarker Activity (AID 2283044); conditions: primary human coronary artery smooth muscle cells; actives raise or lower the signal;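 further: M-CSF protein amount quantified by ELISA after 24 h exposure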
[13] = read-out: Low-density lipoprotein receptor (LDLR), LDLR (gene 3949); experiment: BSK_CASM3C_LDLR: BioMAP Diversity Plus: CASM3C Assay for Low-density lipoprotein receptor (LDLR) Biomarker Activity (AID 2283045); conditions: primary human coronary artery smooth muscle cells; actives raise or lower the signal;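 further: LDLR protein level on the cell surface quantified by ELISA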
[14] = read-out: Monocyte Chemoattractant Protein-1 (MCP1), CCL2 (gene 6347); experiment: BSK_CASM3C_MCP1: BioMAP Diversity Plus: CASM3C Assay for Monocyte Chemoattractant Protein-1 (MCP1) Biomarker Activity (AID 2283046); conditions: primary human coronary artery smooth muscle cells; actives raise or lower the signal;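 further: MCP-1 level quantified by ELISA 24 h after dosing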
[15] = BSK_CASM3C_Proliferation: Cell Proliferation Assessment in the BioMAP Diversity Plus: CASM3C Assay (AID 2283047); conditions: primary human coronary artery smooth muscle cells;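 further: sulforhodamine B total protein stain as relative cell number at 560 nm; sub-confluent cells exposed 48 h before staining; fitted both ways against DMSO so gain or loss of cell number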
[16] = read-out: Monokine induced gamma interferon (MIG), CXCL9 (gene 4283); experiment: BSK_CASM3C_MIG: BioMAP Diversity Plus: CASM3C Assay for Monokine induced gamma interferon (MIG) Biomarker Activity (AID 2283048); conditions: primary human coronary artery smooth muscle cells; actives raise or lower the signal;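 further: MIG protein level measured by ELISA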
[17] = read-out: serum amyloid A (SAA), SAA1 (gene 6288); experiment: BSK_CASM3C_SAA: BioMAP Diversity Plus: CASM3C Assay for serum amyloid A (SAA) Biomarker Activity (AID 2283049); conditions: primary human coronary artery smooth muscle cells; actives raise or lower the signal;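 further: SAA protein level quantified by ELISA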
[18] = BSK_CASM3C_SRB: Viability Assessment in the BioMAP Diversity Plus: CASM3C Assay (AID 2283050); conditions: primary human coronary artery smooth muscle cells;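 further: total protein by SRB staining as cytotoxicity measure in parallel cultures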
[19] = read-out: Thrombomodulin, THBD (gene 7056); experiment: BSK_CASM3C_Thrombomodulin: BioMAP Diversity Plus: CASM3C Assay for Thrombomodulin Biomarker Activity (AID 2283051); conditions: primary human coronary artery smooth muscle cells; actives raise or lower the signal;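 further: thrombomodulin protein level measured by ELISA 24 h after dosing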

Measured: AC50

CCSC(=O)N(CC(C)C)CC(C)C
inactive: all assays above

CCNc1nc(N)nc(Cl)n1
active: [6] 10.9 µM | [17] 20 µM
inactive: all other assays above

CCOC(=O)C(C)Oc1ccc(Oc2nc3ccc(Cl)cc3o2)cc1 (centres undefined)
active: [1] 20 µM | [5] 33.5 µM | [6] 24.3 µM
inactive: all other assays above

COC(=O)CSc1cc(N=c2sc(=O)n3n2CCCC3)c(F)cc1Cl
active: [9] 0.79 µM | [12] 3.97 µM | [15] 29.6 µM
inactive: all other assays above

CSC(=O)c1cccc2nnsc12
active: [19] 20 µM
inactive: all other assays above

O=C(c1ccc(O)cc1O)c1ccc(O)cc1O
active: [5] 34.6 µM
inactive: all other assays above

Oc1ccc(C(c2ccc(O)cc2)C(Cl)(Cl)Cl)cc1
inactive: [4] | [8] | [9] | [10] | [11] | [13] | [14] | [16] | [17]
active: [1] 26.5 µM | [2] 26 µM | [3] 34.7 µM | [5] 28.5 µM | [6] 36.6 µM | [7] 31.1 µM | [12] 9.36 µM | [15] 20 µM | [18] 20.9 µM | [19] 15.5 µM

S=C([S-])NCCNC(=S)[S-].[Mn+2]
active: [1] 30.5 µM | [8] 12.2 µM | [15] 29.9 µM | [19] 27.1 µM
inactive: all other assays above

O=C(Nc1ccc([N+](=O)[O-])cc1Cl)c1cc(Cl)ccc1O
active: [1] 0.148 µM | [2] 0.412 µM | [3] 0.148 µM | [7] 0.148 µM | [8] 0.308 µM | [10] 2.27 µM | [11] 0.899 µM | [15] 1.03 µM | [16] 0.764 µM | [17] 1.56 µM | [18] 0.826 µM | [19] 0.643 µM
inactive: [4] | [5] | [9] | [12] | [13] | [14]

CCCCC(CC)COC(=O)c1ccccc1C(=O)O (centres undefined)
active: [4] 5.04 µM | [6] 29.9 µM
inactive: all other assays above
